Data taken from PubChem BioAssay AID463173 (ICCB-Longwood Screening Facility, Harvard Medical School, 2010).
The whole screen tested about 52,000 compounds, of which about 1,700 (3.3%) were called active. No stated cut-off is given here; in the data, active means survival mostly below about 52% (no sharp cut-off); inactive means mostly above about 56%. Shown is part of a subset that was picked to be rich in actives.

Tested on: Wild type
Assay: growth inhibition of S. aureus wild type versus tarO mutant, primary screen, teichoic acid synthesis inhibitors, RN4220, OD600 (AID 463173)
Conditions: S. aureus RN4220 wild type/DeltatarO growth, OD600, 18 h, hits give low values, screened at 18.75 µg/mL (by protocol)

SMILES | survival
Cc1nc2nc(NC(=O)c3ccc(F)cc3)[nH]n2c(=O)c1Cc1ccccc1 | 88% (inactive)
Cc1ccc(CS(=O)(=O)c2ncc(Cl)c(C(=O)Nc3nc4ccc(C)cc4s3)n2)cc1 | 26% (inactive)
COc1ccc(CC(=O)NCc2ccc3c(c2)CCN3C(=O)c2cccc(C)c2)cc1 | -6% (active)
Cc1ccc(Cl)cc1NC(=O)c1ccc(-c2nc(CSc3ccccc3)c(C)o2)cc1 | 55% (inactive)
Nc1nn(-c2ccccc2)nc1C(=O)OCc1ccccc1Br | -2% (active)
COc1ccc(-c2cc(C(F)(F)F)nc(SCC(=O)NCc3ccc(F)cc3)n2)cc1 | 90% (inactive)
O=C(CSc1nc2ccccc2c(=O)n1-c1ccccc1)N1CCOCC1 | 104% (inactive)
CN(C)CCCN(C(=O)c1cccs1)c1nc2ccc(F)cc2s1 | 76% (inactive)
CC1CCCN(S(=O)(=O)c2cc3c4c(c2)CC(=O)N4CCC3)C1 (stereo unspecified) | 81% (inactive)
O=C(CC1(O)C(=O)N(CCc2ccccc2)c2ccc(Br)cc21)c1ccccc1 (stereo unspecified) | 15% (inactive)
O=C(c1cn(CCOc2ccccc2F)c2ccccc12)C1CCCCC1 | 3% (active)
CCCc1ccc(OC(C)C(=O)Nc2sc3c(c2C(=O)OC)CCCCC3)cc1 (stereo unspecified) | -2% (active)
CCN(C(=O)C(=O)Nc1ccc2nc3n(c(=O)c2c1)CCCCC3)c1ccc(F)cc1 | 94% (inactive)
COc1ccc(NC(=O)Nc2cccc(-c3cn4cccnc4n3)c2)cc1 | 77% (inactive)
CCC(=O)C1=C(c2ccccc2)N(C(=O)CC)n2c(nnc2C2CCCCC2)S1 | 14% (active)
CCCCN(CCCNC(=O)c1c(C)oc2nc[nH]c(=O)c12)Cc1ccccc1 | 71% (inactive)
CCCN1CCN(c2ncnc3sc(C(=O)Nc4ccc(N(CC)CC)cc4C)c(C)c23)CC1 | 128% (inactive)
CCOC(=O)c1c(NC(=O)CS(=O)(=O)c2ccc(C)cc2)sc2c1CCC(C)C2 (stereo unspecified) | 73% (inactive)
COc1ccc(NC(=O)c2oc3ccc(S(=O)(=O)N4CCCCC4)cc3c2C)cc1Cl | 73% (inactive)
CCn1c(CN2CCCCC2)nc2cc(NC(=O)COc3ccc(C(C)(C)C)cc3)ccc21 | 97% (inactive)
Cc1ccc(-c2nc(Cn3c(=O)cc(-c4ccccc4)c4c(C)nn(C)c43)c(C)o2)cc1 | 120% (inactive)
CC1=C(C(=O)Nc2ccccc2)C(c2cccn2C)n2ncnc2N1 (stereo unspecified) | 76% (inactive)
Cc1ccc(C(=O)N/C(=C/c2ccco2)C(=O)Nc2nccs2)cc1 | 81% (inactive)
COc1cccc(Cn2c(CNS(=O)(=O)c3ccc(F)c(Cl)c3)nc3cccnc32)c1 | 159% (inactive)
O=C(CSc1nc2ccccc2o1)NC1CC1 | 86% (inactive)
Cc1ccc(-n2ncc(C(=O)NCc3ccccc3C)c2-n2cccc2)cc1 | 88% (inactive)
